Source: PMC4336329 (PLoS ONE, 2015)
About 14,000 (4.5%) of roughly 310,000 compounds showed an effect of 50% or more. The effect is printed as a negative number. The list comes from a sample in which strong results are over-represented; it also holds similar structures and randomly drawn compounds.

What follows are compounds tested against human ether-à-go-go-related gene (hERG) potassium channel (human, UniProt Q12809) (assay: primary screen, population patch clamp on CHO cells stably expressing hERG; higher = less effect of the substance).
Sequence of human ether-à-go-go-related gene (hERG) potassium channel (Q12809 whole entry, looked up): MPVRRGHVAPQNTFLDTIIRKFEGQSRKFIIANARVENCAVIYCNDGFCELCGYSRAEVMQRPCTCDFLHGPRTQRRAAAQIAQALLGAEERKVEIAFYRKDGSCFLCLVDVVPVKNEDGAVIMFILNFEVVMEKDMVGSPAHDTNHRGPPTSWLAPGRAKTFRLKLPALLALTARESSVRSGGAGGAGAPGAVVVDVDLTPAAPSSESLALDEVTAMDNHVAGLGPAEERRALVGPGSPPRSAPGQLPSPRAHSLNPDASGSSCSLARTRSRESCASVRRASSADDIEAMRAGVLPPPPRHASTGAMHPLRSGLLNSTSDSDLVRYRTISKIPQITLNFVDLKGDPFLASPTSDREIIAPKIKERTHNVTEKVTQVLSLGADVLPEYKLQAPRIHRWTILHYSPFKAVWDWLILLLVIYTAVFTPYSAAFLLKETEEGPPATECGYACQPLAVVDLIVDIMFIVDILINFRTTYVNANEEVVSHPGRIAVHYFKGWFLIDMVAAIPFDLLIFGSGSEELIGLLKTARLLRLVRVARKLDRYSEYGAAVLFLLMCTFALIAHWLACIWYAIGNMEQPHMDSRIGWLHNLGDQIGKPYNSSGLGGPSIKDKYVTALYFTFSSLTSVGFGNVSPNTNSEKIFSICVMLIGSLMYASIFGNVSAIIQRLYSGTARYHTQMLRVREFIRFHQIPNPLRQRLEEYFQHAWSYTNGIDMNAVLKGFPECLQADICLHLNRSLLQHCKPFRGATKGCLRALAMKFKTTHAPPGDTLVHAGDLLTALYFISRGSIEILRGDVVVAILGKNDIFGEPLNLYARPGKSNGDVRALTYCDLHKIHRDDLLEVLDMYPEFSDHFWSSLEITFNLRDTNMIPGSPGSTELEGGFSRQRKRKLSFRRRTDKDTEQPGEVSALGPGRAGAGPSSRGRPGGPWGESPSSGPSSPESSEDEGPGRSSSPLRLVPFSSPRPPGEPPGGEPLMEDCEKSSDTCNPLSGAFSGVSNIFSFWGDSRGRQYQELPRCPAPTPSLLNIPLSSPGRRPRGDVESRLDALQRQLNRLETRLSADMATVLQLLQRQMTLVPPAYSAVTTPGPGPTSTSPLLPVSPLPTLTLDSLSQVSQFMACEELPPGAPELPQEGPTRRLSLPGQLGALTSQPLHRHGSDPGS
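Further: peak tail current of the secondary pulse compared with the same well before compound.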

Row | SMILES | hERG current change (%, negative = inhibition) at 10uM [%]
1 | CC1CCCCN1CCCNc1c(C=O)c(=O)[nH]c2ccccc12 (stereo not drawn) | -3.96
2 | COc1ccccc1C(=O)Nc1ccccc1SC | -20.3
3 | Cc1nc2ncnn2c(Nc2ccc3c(c2)OCCO3)c1C | 0.223
4 | Cc1c(NC(=O)COc2cccc(Cl)c2Cl)c(=O)n(-c2ccccc2)n1C | -71.4
5 | Cc1cccc(NC(=O)CSc2nc3ccccc3o2)c1 | 3.5
6 | COc1ccc(C2=CSC3=NCCN23)cc1[N+](=O)[O-] | -26.1
7 | COc1ccc(OC)c(CCNC(=O)C(C)n2nc(C)c3c(C)n(-c4ccccc4)nc3c2=O)c1 (stereo not drawn) | -0.756
8 | CC(=O)c1c(CC(=O)O)[nH]n(-c2nc3ccccc3s2)c1=O | 3.17
9 | CCC(CC)C(=O)NCCc1cc2c(C)ccc(C)c2[nH]c1=O | 2.39
10 | COC(=O)C(C)Oc1ccc(Cl)c(CN2OCC(C)(C)C2=O)c1 (stereo not drawn) | 5.26
11 | Cc1c(Br)c([N+](=O)[O-])nn1CCCC(=O)N1CCN(c2ccccc2)CC1 | -32.4
12 | CCOC(=O)C1CCCN(C2CCN(Cc3nc(Cc4ccccc4)no3)CC2)C1 (stereo not drawn) | -60.3
13 | CCOC(=O)N1CCN(C(=O)C2CC(=O)N(c3ccc(C)cc3)C2)CC1 (stereo not drawn) | -47.9
14 | CCCCN(CCCNC(=O)C1CCN(C(=O)c2cc3sccc3n2C)CC1)Cc1ccccc1 | -60.8
15 | CCCCn1c(=NC(C)=O)c(C#N)cc2c(=O)n3cccc(C)c3nc21 | -31
16 | CCCN1CNC(=S)N(Cc2ccccc2)C1 | 12.2
17 | O=C(NCCc1nc2ccccc2[nH]1)/C(=C/c1ccco1)NC(=O)c1ccc(Br)o1 | -63.2
18 | Cc1ccc(Cn2c(NS(=O)(=O)c3ccccc3)nc3ccccc32)cc1 | 21.3
19 | COc1ccc(CN2CCCN(C)CC2)c(OC)c1C | 11.1
20 | O=C(CSc1ccccc1)Nc1cc(S(=O)(=O)N2CCOCC2)ccc1N1CCOCC1 | 14.5
21 | Cc1ccc(-c2csc(NC(=S)NC(=O)c3cc4ccccc4o3)n2)cc1 | 7.09
22 | CCCCn1c(=N)n(CC(O)c2ccccc2)c2ccccc21.Cl (stereo not drawn) | -64.9
23 | CCOC(=O)Cn1c(=O)c2c(nc3n2CCCCN3c2ccc(C)cc2)n(C)c1=O | -19.5
24 | CCn1c(SCc2ccc(OC)c(F)c2)nc2ccccc2c1=O | 23.4
25 | Br.CC(C)(C)C(=O)Cn1c(=N)n(Cc2ccccc2Cl)c2ccccc21 | -49.2
26 | Cc1ccc(NC(=O)C2=COCCO2)cc1S(=O)(=O)N1CCOCC1 | -0.0399
27 | CCCn1c(NC(=O)c2ccccc2Br)nc2ccccc21 | 16.2

Row | SMILES | hERG current change (%, negative = inhibition) at 10uM [%]
28 | Cc1ccc(CN2C(=O)CCC2C(=O)NCCN2CCOCC2)cc1 (stereo not drawn) | 3.18
29 | O=c1c2ccccc2oc2cc(NCCCN3CCOCC3)ccc12 | -29.7
30 | O=C(Cn1cnnn1)NCc1ccccc1 | 29.6
31 | Cc1nn(C)c(C)c1S(=O)(=O)N1CCCC(C(=O)N2CCN(c3ccccc3)CC2)C1 (stereo not drawn) | -27.6
32 | Cl.O=C(COc1ccc(Br)cc1)OCCN1CCCCC1 | 11.8
33 | O=C(NCc1ccccc1)c1cccc(COc2ccc(Cl)cc2)c1 | 5.77
34 | O=C(Cc1ccccc1)N1CCN(C/C=C/c2ccccc2)CC1 | -19.5
35 | Cc1ccccc1Nc1c(-c2ccc(N3CCOCC3)cc2)nc2cnccn12 | -1.1
36 | Cc1cc(NC(=O)CCC(=O)N(Cc2ccco2)C(C(=O)NC2CCCCC2)c2cccs2)no1 (stereo not drawn) | -20.9
37 | OCCc1ccc(O)c(-n2nc3ccccc3n2)c1 | -17.1
38 | O=C(Nc1cccnc1)c1cc(S(=O)(=O)N2CCOCC2)ccc1Br | -35.8
39 | NC(=O)[C@H]1CC2(CC(c3cccc(NC(=O)COc4ccc(Cl)cc4)c3)=NO2)CN1C(=O)c1ccc(Cl)cc1 (stereo partly drawn) | -9.96
40 | Cc1cc(-c2ccccc2)nc2cc(C(=O)NCc3ccco3)nn12 | -55.9
41 | COc1ccc(N2CCN(C(=O)c3cc(C)oc3C)CC2)cc1 | 12.7
42 | O=C(CN1CCSCC1)N/N=C/c1ccc(Cl)cc1 | -12.5
43 | COc1ccc(C(CNC(=O)c2oc3ccc(F)cc3c2C)N2CCCCC2)cc1 (stereo not drawn) | -59.9
44 | CNC(=O)c1nn(-c2ccccc2)ccc1=O | -1.51
45 | O=C(NC1CCCCCC1)C1CC(=O)N(Cc2ccccc2)C1 (stereo not drawn) | 5.17
46 | Cc1cccc(NC(=S)N2CCCN(c3ncccc3[N+](=O)[O-])CC2)c1 | -16.7
47 | Cc1ccc(OCC(=O)N/N=C\c2cccn2C)c([N+](=O)[O-])c1 | -8.65
48 | OCCCNc1c2ccccc2nc2ccccc12 | -65.6
49 | COc1ccc(OCC(=O)N2CCCC(N3CCN(c4ccccc4C)CC3)C2)cc1 (stereo not drawn) | -85.9
50 | O=C(COc1ccc(S(=O)(=O)N2CCOCC2)cc1)N1CCc2ccccc2C1 | -55.9
51 | Cc1nc2ncnn2c(N2CCC(C(=O)NCC3CCCO3)CC2)c1Cc1ccccc1 (stereo not drawn) | -17.6
52 | CN(C)CCCOC(=O)c1sc2ccccc2c1Cl.Cl | -50.2
53 | CCc1ccc(/C=C2/Sc3ccccc3N(CC(=O)NCCCN3CCOCC3)C2=O)cc1 | -41.3
54 | O=c1c2ccccc2[nH]c(=S)n1CCCn1ccnc1 | -0.744
